{"source": "PubChem BioAssay (NCATS)", "note": "Inconclusive results are not listed. Unmarked numbers belong to inactive results. The source made the active and inactive calls. The call rests on the fitted dose curve. On the % scale 0 is the no-effect control and ±100 the full control effect; potency means the concentration at half of the fitted maximal effect."}
{"target": "Nucleoprotein (Lymphocytic choriomeningitis virus (strain Armstrong)) (UniProt P09992)", "sequence (P09992 whole entry, looked up)": "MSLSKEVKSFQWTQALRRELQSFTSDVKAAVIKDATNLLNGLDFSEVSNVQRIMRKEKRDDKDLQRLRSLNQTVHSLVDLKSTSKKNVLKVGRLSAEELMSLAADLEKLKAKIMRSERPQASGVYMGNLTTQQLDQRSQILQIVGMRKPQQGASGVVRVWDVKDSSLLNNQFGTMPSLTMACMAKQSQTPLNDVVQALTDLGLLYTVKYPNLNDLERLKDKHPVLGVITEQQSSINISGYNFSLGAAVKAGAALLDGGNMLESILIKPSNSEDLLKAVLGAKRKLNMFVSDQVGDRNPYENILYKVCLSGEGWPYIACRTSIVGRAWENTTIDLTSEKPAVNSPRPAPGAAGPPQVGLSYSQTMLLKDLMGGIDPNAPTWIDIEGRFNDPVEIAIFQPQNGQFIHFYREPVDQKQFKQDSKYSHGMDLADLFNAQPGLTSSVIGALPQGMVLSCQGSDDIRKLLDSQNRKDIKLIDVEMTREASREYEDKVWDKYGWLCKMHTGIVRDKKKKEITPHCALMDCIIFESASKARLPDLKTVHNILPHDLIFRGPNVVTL", "assay": "qHTS for Inhibitors of the Functional Ribonucleoprotein Complex (vRNP) of Lymphocytic Choriomeningitis Arenaviruses (LCMV): LCMV Primary Screen - GLuc reporter signal (AID 1347086); further: nearly all actives have a fitted effect of over 70% in size", "details": "LCMV minigenome vRNP cell assay, Gaussia luciferase reporter; series mostly up to 57.5 µM; activity change, negative = inhibition: at the top concentration"}
{"molecule": "CSC(=S)NCc1c[nH]c2ccccc12", "activity change, negative = inhibition": "3.9%"}
{"molecule": "CC1OC(Oc2ccc3ccc(=O)oc3c2-c2c(O)ccc3cc(Oc4ccc5ccc(=O)oc5c4)c(=O)oc23)C(O)C(O)C1O", "note": "(stereo not given)", "activity change, negative = inhibition": "-15.8%"}
{"molecule": "CCCCC(C=O)NC(=O)C(CC(C)C)NC(=O)OCc1ccccc1", "note": "(stereo not given)", "activity change, negative = inhibition": "-16.3%"}
{"molecule": "COc1c2c(c(OC)c3c1c(=O)c1ccccc1n3C)OCO2", "activity change, negative = inhibition": "20.2%"}
{"molecule": "CC1=CC(=O)OC2CC3OC4C[C@@H](C)C5OC6CC7O[C@]8(C)C/C=C\\C9OC%10CC%11OC(CC(C)CO)CC(O)[C@]%11(C)OC%10CC9OC8C[C@]7(C)O[C@]6(C)CCC5OC4C[C@]3(C)OC12", "note": "(stereo not given in full)", "activity change, negative = inhibition": "22.7%"}
{"molecule": "CC1=CCC[C@@H]2[C@@](C)(CC/C(C)=C/C(=O)O)[C@H](C)CC[C@@]12C", "activity change, negative = inhibition": "26.2%"}
{"molecule": "C=C[C@]1(C)C=C2C(=O)[C@@]3(O)OC(=O)[C@@]4(CCCC(C)(C)[C@H]34)[C@@]2(O)CC1", "activity change, negative = inhibition": "-29.2%"}
{"molecule": "O=C1CCCCCCCCCCCCCCCO1", "activity change, negative = inhibition": "22.8% [at 115 µM]"}
{"molecule": "CCCCC[C@H](O)/C=C/C=C/C/C=C\\CCCC(=O)O", "activity change, negative = inhibition": "8.09% [at 0.757 µM]"}
{"molecule": "CC(=O)O[C@]1(C(C)=O)CC[C@@H]2[C@@H]3C[C@H](C)C4=CC(=O)CC[C@]4(C)[C@H]3CC[C@@]21C", "activity change, negative = inhibition": "15.1%"}
{"molecule": "COc1cc(=O)n(C)c2c(OCC3OC(C)(C)OC3(C)C)cccc12", "note": "(stereo not given)", "activity change, negative = inhibition": "-13.1%"}
{"molecule": "C=CC(C)(C)O[C@@H]1O[C@H](CO)[C@@H](O)[C@H](O)[C@H]1O", "activity change, negative = inhibition": "0.505%"}
{"molecule": "CC(C)NC[C@@H](C(=O)N1CCN(c2ncnc3c2[C@H](C)C[C@H]3O)CC1)c1ccc(Cl)cc1", "Potency": "0.863 µM (active)"}
{"molecule": "CC1(C)C=Cc2c(c3c(c4c(=O)c(-c5ccc(O)cc5)coc24)OC(C)(C)CC3)O1", "activity change, negative = inhibition": "30.1%"}
{"molecule": "COc1ccc(C[C@H]2c3cc(O)c(OC)cc3CC[N+]2(C)[O-])cc1O", "note": "(stereo not given in full)", "activity change, negative = inhibition": "2.34%"}
{"molecule": "[3H]C([3H])([3H])C(O)(CCC[C@@H](C)C1CC[C@H]2/C(=C/C=C3/C[C@@H](O)CCC3=C)CCC[C@]12C)C([3H])([3H])[3H]", "note": "(stereo not given in full)", "activity change, negative = inhibition": "-30.2%"}
{"molecule": "O=C(Nc1ncc(SCCN2CCCC2)s1)[C@]1(c2ccc(S(=O)(=O)C3CC3)cc2)C[C@@H]1C1CCCCC1", "activity change, negative = inhibition": "-1.74%"}
{"molecule": "CCCSSCCC", "activity change, negative = inhibition": "9.51% [at 115 µM]"}
{"molecule": "C=C(C)C(O)CC/C(C)=C/Cc1c(O)ccc(C(=O)/C=C/c2ccc(O)cc2)c1O", "note": "(stereo not given)", "activity change, negative = inhibition": "4.48%"}
{"molecule": "C[C@@H]1CC[C@]2(C(=O)O[C@@H]3O[C@H](CO)[C@@H](O)[C@H](O)[C@H]3O)CC[C@]3(C)C(=CCC4[C@@]5(C)C[C@@H](O)[C@H](O)[C@@](C)(C(=O)O[C@@H]6[C@H](O)C[C@@]7(C)C(CC[C@]8(C)C7CC=C7[C@H]9[C@](C(=O)O[C@@H]%10O[C@H](CO)[C@@H](O)[C@H](O)[C@H]%10O)(CC[C@@H](C)[C@@]9(C)O)CC[C@]78C)[C@@]6(CO)C(=O)O)C5CC[C@]43C)[C@@H]2[C@]1(C)O", "note": "(stereo not given in full)", "activity change, negative = inhibition": "-0.646%"}
{"molecule": "Cc1ccc2oc3ccccc3c(=O)c2c1", "activity change, negative = inhibition": "8.63%"}
{"molecule": "Cc1c(O)c(C)c2c(c1O)C(=O)C[C@@H](c1ccccc1)O2", "activity change, negative = inhibition": "21.1%"}
{"molecule": "Cc1[nH]c(C=C2C(=O)Nc3ccc(S(=O)(=O)Cc4c(Cl)cccc4Cl)cc32)c(C)c1C(=O)N1CCC[C@H]1CN1CCCC1", "activity change, negative = inhibition": "26.1%"}
{"molecule": "COc1cc(-c2oc3cc(O)cc(O)c3c(=O)c2O[C@@H]2O[C@H](CO)[C@@H](O)[C@H](O)[C@H]2O)cc(OC)c1O", "activity change, negative = inhibition": "17.3% [at 24.7 µM]"}
{"molecule": "CC(=O)NC(Cc1cnc[nH]1)C(=O)O", "note": "(stereo not given)", "activity change, negative = inhibition": "10.8%"}
{"molecule": "CC(=O)c1c(O)cccc1O", "activity change, negative = inhibition": "8.49%"}
{"molecule": "OC[C@H]1O[C@@H](O[C@H]2[C@@H](O)[C@@](O)(CO)O[C@@H]2CO)[C@H](O)[C@@H](O)[C@@H]1O", "activity change, negative = inhibition": "-4.79%"}
{"molecule": "CCCCC/C=C\\C=C\\C(=O)OCC", "activity change, negative = inhibition": "9.58% [at 115 µM]"}
{"molecule": "CCCCC/C=C\\C/C=C\\C[C@H](O)/C=C/C=C\\CCCC(=O)O", "activity change, negative = inhibition": "11.5% [at 0.757 µM]"}
{"molecule": "CN[C@H]1[C@@H](O)[C@@H]2O[C@@H]3O[C@H](C)CC(=O)[C@]3(O)O[C@@H]2[C@@H](NC)[C@H]1O", "Potency": "1.72 µM (active)"}
{"molecule": "CC(=O)OCC(=O)[C@@]1(O)CC[C@H]2[C@@H]3CCC4=CC(=O)C=C[C@]4(C)[C@@H]3[C@@H](O)C[C@@]21C", "activity change, negative = inhibition": "55.6%"}
{"molecule": "C/C=C1/CN2C3CC1C(CO)(C(=O)OC)C2Cc1c3n(C)c2ccccc12", "note": "(stereo not given)", "activity change, negative = inhibition": "4.99%"}
{"molecule": "O=c1c2c(O)cc(O)cc2oc2c(O)ccc(O[C@H]3O[C@@H](CO)[C@H](O)[C@@H](O)[C@@H]3O)c12", "activity change, negative = inhibition": "8.84%"}
{"molecule": "CC(C)=CCc1c(O)cc(O)c2c1OC(c1ccc(O)cc1)CC2=O", "note": "(stereo not given)", "activity change, negative = inhibition": "10.4%"}
{"molecule": "CCCCC/C=C\\C[C@@H]1O[C@H]1/C=C/C(O)C/C=C\\CCCC(=O)O", "note": "(stereo not given in full)", "activity change, negative = inhibition": "7.04% [at 0.757 µM]"}
{"molecule": "CC/C=C\\CCOC(=O)C(C)C", "activity change, negative = inhibition": "4.56%"}
{"molecule": "CCCCCCCCCCCCCCCCCC(=O)NCC(COP(=O)([O-])OCC[N+](C)(C)C)OCC", "note": "(stereo not given)", "activity change, negative = inhibition": "13.6%"}
{"molecule": "COC(=O)c1ccccc1OC", "activity change, negative = inhibition": "16.2% [at 115 µM]"}
{"molecule": "CC(C)C(=O)OCCc1ccccc1", "activity change, negative = inhibition": "2.32% [at 115 µM]"}
{"molecule": "CC(=O)O[C@@]1(C)C[C@@H](O)[C@]2(O)C=CO[C@@H](O[C@@H]3O[C@H](CO)[C@@H](O)[C@H](O)[C@H]3O)[C@@H]21", "activity change, negative = inhibition": "-7.85%"}
